The subject of assay [1] is Human papillomavirus type 1a protein E7 (residues 44-93). As to the kind of experiment: small molecules binding HPV E7 44-93 – biochemical, small-molecule microarray, residues 44-93, 635 nm fluorescence, primary screen (AID 1108).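 Also: E7 fragment applied at 1 µg/mL in TBST for 1 h at 4 C; score combines spot fluorescence with its signal to noise ratio.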 The conditions noted are these: fluorescence 635 nm, higher = more signal.
Assay [2] in a line: hepatitis C replication reporter changes, two-sided – Huh7 cells, luciferase reporter, HCV replication inhibitor project, primary screen (AID 1109).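 Also: huh7 hepatoma cells harbouring a luciferase neomycin HCV replicon reporter; luciferase luminescence as measure of HCV replicon replication; test concentration not given here.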 The conditions noted are these: Huh7 HCV replicon luciferase reporter, 48 h; higher = more signal.
The target in assay [3] is Left-right determination factor 2 (Homo sapiens) (UniProt O00292). The experiment in a line: small molecules binding LEFTY2 protein – biochemical, small-molecule microarray, 635 nm fluorescence scan, primary screen (AID 1110). The conditions noted are these: higher = more signal.
Sequence of Left-right determination factor 2 (Homo sapiens) (O00292 whole entry, looked up): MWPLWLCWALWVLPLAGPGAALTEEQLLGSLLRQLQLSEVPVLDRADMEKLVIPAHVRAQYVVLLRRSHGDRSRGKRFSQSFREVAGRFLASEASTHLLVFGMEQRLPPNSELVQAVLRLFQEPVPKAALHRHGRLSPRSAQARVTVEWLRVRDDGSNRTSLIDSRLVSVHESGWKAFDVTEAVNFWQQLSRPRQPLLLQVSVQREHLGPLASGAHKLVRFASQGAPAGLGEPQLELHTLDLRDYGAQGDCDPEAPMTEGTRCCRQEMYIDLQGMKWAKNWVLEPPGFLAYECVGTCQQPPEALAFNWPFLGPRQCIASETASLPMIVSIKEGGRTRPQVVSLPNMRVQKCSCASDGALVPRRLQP
Assay [4] concerns the target Calmodulin-1 (Homo sapiens) (UniProt P0DP23). The experiment in a line: small molecules binding calmodulin-1 with EGTA – biochemical, small-molecule microarray, Cy5-labelled CALM1, profiling panel (AID 1111).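 Also: labelled calmodulin applied in Tris saline Tween buffer holding calcium plus EGTA and DTT.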 The conditions noted are these: Cy5-CALM1 binding fluorescence, higher = more signal.
Assay [5] shares this target. As to the kind of experiment: small molecules binding Ca-loaded calmodulin-1 – biochemical, small-molecule microarray, Cy5-labelled CALM1, plus calcium, artefact control for SMM control-protein annotation, profiling panel (AID 1112).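 Also: score merges spot fluorescence with signal to noise from triplicate slides.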 The conditions noted are these: Cy5-CALM1 binding fluorescence, higher = more signal.
Assay [6] can be described thus: probe aWnt5a binding to arrayed compounds – biochemical, biotinylated probe, 635/667 nm fluorescence, primary screen (AID 1113).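 Also: score merges 667 nm fluorescence intensity with signal-to-noise per printed feature.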 The conditions noted are these: small-molecule microarray, higher = more signal.
Assay [7] can be described thus: probe aShh binding to arrayed compounds – biochemical, biotinylated probe, 635/667 nm fluorescence, primary screen (AID 1114).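 Also: probe is biotin-labelled aShh protein from a stem cell growth factor screen; measures binding of labelled protein to compounds printed on the slide; score merges feature fluorescence at 667 nm with signal-to-noise.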 The conditions noted are these: small-molecule microarray, higher = more signal.
A short description of assay [8]: probe aNog binding to arrayed compounds – biochemical, biotinylated probe, 635/667 nm fluorescence, primary screen (AID 1115).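 Also: probe is biotinylated aNog protein used at 0.15 µg/mL for 1 h at 4 C; z-score combines 667 nm fluorescence of each spot with its signal to noise.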 The conditions noted are these: small-molecule microarray, higher = more signal.
Assay [9] has as its target Torsin-1A-interacting protein 1 (Homo sapiens) (UniProt Q5JTV8). As to the kind of experiment: compound microarray binding of lysate hLAP1 – cell lysate, small-molecule microarray, COS7 lysate, 635/667 nm fluorescence, primary screen (AID 1116). The conditions noted are these: 635 nm fluorescence, higher = more signal.
Assay [10] addresses Alpha-bungarotoxin (Bungarus multicinctus) (UniProt P60615). The experiment in a line: compounds binding labelled alpha-BTX control protein – biochemical, small-molecule microarray, Alexa647 label, 635/667 nm fluorescence, artefact control for SMM control protein annotation, profiling panel (AID 1117). The conditions noted are these: alpha-BTX-A647 binding fluorescence, higher = more signal.

In another assay the target is Albumin (Bos taurus) (UniProt P02769). The experiment in a line: compounds binding labelled BSA control protein – biochemical, small-molecule microarray, Alexa647 label, 635/667 nm fluorescence, artefact control for SMM control protein annotation, profiling panel (AID 1118).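 Also: score merges 667 nm emission intensity and signal-to-noise per printed compound spot.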 The conditions noted are these: BSA-A647 binding, fluorescence 635 nm, higher = more signal.
Sequence of Albumin (Bos taurus) (P02769 whole entry, looked up): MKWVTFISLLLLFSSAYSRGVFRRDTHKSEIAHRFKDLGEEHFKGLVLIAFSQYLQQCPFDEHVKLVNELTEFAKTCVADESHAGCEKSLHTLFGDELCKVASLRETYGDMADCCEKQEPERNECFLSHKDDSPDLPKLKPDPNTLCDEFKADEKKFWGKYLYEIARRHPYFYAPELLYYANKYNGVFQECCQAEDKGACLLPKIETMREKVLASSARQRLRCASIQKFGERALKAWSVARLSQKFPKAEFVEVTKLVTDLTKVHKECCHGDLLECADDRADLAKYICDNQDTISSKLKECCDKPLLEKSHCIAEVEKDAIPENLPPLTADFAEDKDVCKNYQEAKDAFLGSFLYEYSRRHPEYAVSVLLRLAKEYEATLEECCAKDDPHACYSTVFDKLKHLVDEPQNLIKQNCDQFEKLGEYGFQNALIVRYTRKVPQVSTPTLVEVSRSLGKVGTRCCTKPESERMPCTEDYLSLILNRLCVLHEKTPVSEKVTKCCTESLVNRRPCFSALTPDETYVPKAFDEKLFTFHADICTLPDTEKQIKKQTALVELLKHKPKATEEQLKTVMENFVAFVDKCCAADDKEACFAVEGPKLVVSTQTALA
Assay [11] in a line: probe aXIP binding to arrayed compounds – biochemical, NeuroSMM set, 635/667 nm fluorescence, primary screen (AID 1119).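 Also: probe is the protein aXip251-270 applied at 1 µg/mL to compound-printed slides; binding of probe to printed compounds measured as 667 nm fluorescence plus signal to noise.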 The conditions noted are these: small-molecule microarray, higher = more signal, called active from +8 up or from −8 down.
Assay [12] can be described thus: probe aNOTCH3 binding on compound microarray – biochemical, small-molecule microarray, 635/667 nm fluorescence, primary screen (AID 1120).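 Also: probe is a biotin-tagged antibody raised against NOTCH3 rather than NOTCH3 protein; score merges spot fluorescence near 667 nm with spot signal to noise.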 The conditions noted are these: higher = more signal.
Assay [13] can be described thus: probe aNOTCH2 binding on compound microarray – biochemical, small-molecule microarray, 635/667 nm fluorescence, primary screen (AID 1121).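 Also: score merges feature fluorescence read at 667 nm with its signal to noise.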 The conditions noted are these: higher = more signal.
Assay [14] deals with Carbonic anhydrase 2 (Homo sapiens) (UniProt P00918). As to the kind of experiment: compounds binding carbonic anhydrase 2 – biochemical, small-molecule microarray, Alexa647-labelled CAII, profiling panel (AID 1122). The conditions noted are these: CAII-A647 binding fluorescence, higher = more signal.
Assay [15] is described as follows: COS7 lysate on small-molecule microarray, probe aHis, 635 nm (AID 1123).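 Also: z-score combines 667nm fluorescence intensity with signal-to-noise per printed compound spot.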 The conditions noted are these: COS7 cell lysate, fluorescence, higher = more signal.
Assay [16] can be described thus: probe aLAP1 signal on lysate-treated microarray – cell lysate, small-molecule microarray, COS7 lysate, primary screen (AID 1124).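 Also: lysate comes from COS7 cells expressing LAP1 and is applied at 0.3 µg/mL; score merges spot fluorescence near 667 nm with signal-to-noise over triplicate slides.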 The conditions noted are these: probe aLAP1, fluorescence, higher = more signal.
For the next assay, the system named is Sam68 (KHDRBS1). As to the kind of experiment: compounds binding KHDRBS1 protein – biochemical, small-molecule microarray, 635 nm fluorescence, primary screen (AID 1125).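 Also: score merges 667 nm channel intensity with signal to noise over triplicate slides.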 The conditions noted are these: higher = more signal.
Assay [17] deals with Chordin-like protein 2 (CHRDL2). The experiment in a line: compounds binding chordin-like 2 – biochemical, small-molecule microarray, 635 nm fluorescence, primary screen (AID 1126).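 Also: printed compound slides probed with Chrdl2 protein at 4 µg/mL for 1 h at 4 C; score merges 667 nm emission intensity with signal to noise over three replicate slides.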 The conditions noted are these: fluorescence 635 nm, higher = more signal.
The target of assay [18] is Concanavalin-A (Canavalia ensiformis) (UniProt P02866). As to the kind of experiment: compounds binding concanavalin A lectin – biochemical, small-molecule microarray, Alexa647 label, 635 nm, artefact control for SMM control protein annotation, primary screen (AID 1127).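 Also: z combines 667 nm emission intensity with signal-to-noise across three replicate slides.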 The conditions noted are these: ConA-A647 binding fluorescence, higher = more signal.
Sequence of Concanavalin-A (Canavalia ensiformis) (P02866 whole entry, looked up): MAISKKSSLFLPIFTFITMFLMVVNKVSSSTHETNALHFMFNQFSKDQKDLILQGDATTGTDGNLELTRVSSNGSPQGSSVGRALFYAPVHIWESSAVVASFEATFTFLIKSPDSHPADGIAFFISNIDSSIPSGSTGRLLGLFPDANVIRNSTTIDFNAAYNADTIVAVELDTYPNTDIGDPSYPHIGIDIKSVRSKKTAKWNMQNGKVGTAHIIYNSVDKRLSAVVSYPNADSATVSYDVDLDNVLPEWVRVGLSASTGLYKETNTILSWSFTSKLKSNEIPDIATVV

Active and inactive are the calls of the source.

Sequence of Torsin-1A-interacting protein 1 (Homo sapiens) (Q5JTV8 whole entry, looked up): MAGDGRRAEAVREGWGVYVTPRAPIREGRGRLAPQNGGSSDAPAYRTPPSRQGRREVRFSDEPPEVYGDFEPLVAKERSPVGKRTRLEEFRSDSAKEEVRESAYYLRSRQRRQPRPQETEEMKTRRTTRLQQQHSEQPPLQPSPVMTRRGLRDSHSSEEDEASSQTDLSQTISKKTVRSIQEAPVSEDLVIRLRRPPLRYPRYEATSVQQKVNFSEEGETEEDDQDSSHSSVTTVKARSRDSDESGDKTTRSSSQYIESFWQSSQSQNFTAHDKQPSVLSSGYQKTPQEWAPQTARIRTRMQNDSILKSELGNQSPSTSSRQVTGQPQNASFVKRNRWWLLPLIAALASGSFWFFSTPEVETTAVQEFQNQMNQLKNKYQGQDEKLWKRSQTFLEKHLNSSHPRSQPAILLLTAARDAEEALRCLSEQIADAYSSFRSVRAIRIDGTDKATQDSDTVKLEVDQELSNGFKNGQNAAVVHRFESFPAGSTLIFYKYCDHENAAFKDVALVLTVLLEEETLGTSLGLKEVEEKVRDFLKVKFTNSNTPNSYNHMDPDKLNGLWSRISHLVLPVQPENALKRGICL
Sequence of Alpha-bungarotoxin (Bungarus multicinctus) (P60615 whole entry, looked up): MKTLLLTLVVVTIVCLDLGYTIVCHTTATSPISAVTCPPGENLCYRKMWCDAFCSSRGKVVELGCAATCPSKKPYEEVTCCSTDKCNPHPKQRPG

Regarding `CN(C)C(=O)[C@]1(Cc2ccccc2)N=C(c2ccc(OCCCO)cc2)O[C@@H]1c1ccccc1`, the composite z-score is 1.49 in [1]; -0.0054 in [3]; 1.25 in assay [4]; 0.529 in [5]; 0.0317 in [6]; -0.214 in assay [7]. Also, the composite z-score was 1.43 in assay [8]; 1.8 in assay [9]; 0.917 in [10]; 0.62 with Albumin (Bos taurus); -0.046 in assay [12]; -0.0531 in assay [13]. The composite z-score in assay [14] is 0.687; in [15] it was 2.68; in assay [16] it was 0.429; in the assay on Sam68 (KHDRBS1), 0.978; in [17] it was -1.01; in assay [18], 0.915. The z-score in assay [2] is -1.88. Besides, in [11], the composite Z-score was 0.572 (inactive).
For the molecule `COc1cc(OC)c(C(O)C2C=CC3C(=O)N(c4ccccc4)C(=O)C3N2Nc2ccccc2F)cc1Br` (stereo not given), the composite z-score in assay [1] is 1.31; in [3] it was -0.137; in [4], 1.96; in assay [5], 0.764; in assay [6], -0.0462; in assay [7] it was 0.279. Further, the composite z-score in [8] is 1.62; in [9], 1.63; in assay [10], 1.92; in the assay with Albumin (Bos taurus), 0.89; in assay [12], 0.378; in assay [13] it was -0.0664. In addition, the composite z-score in assay [14] was 0.693; in assay [15] it was 2.91; in assay [16] it was 0.408; with Sam68 (KHDRBS1), 1.34; in assay [17] it was -0.577; in assay [18], 1.1. The molecule also had a z-score in [2] of -1.17. The composite Z-score in assay [11] was 0.476 (inactive).
Regarding `O=C1O[C@H](c2ccccc2)[C@H](c2ccccc2)N2[C@H]1[C@@H](C(=O)N1CCN(c3ncccn3)CC1)[C@]1(C(=O)Nc3ccccc31)[C@H]2c1ccc(O)cc1`, the composite z-score in [1] was 1.43; in assay [3], -0.412; in assay [4], 1.28; in [5], 0.618; in assay [6], -0.0643; in assay [7] it was -0.119. The composite z-score was 0.265 in assay [8]; -0.15 in [9]; 0.593 in assay [10]; 0.753 with Albumin (Bos taurus); -0.0932 in assay [12]; -0.0438 in assay [13]. Also, the composite z-score in assay [14] is 0.672; in assay [15], 2.48; in assay [16], 0.445; in the assay with Sam68 (KHDRBS1), 1.29; in assay [17], -0.0771; in assay [18], 1.16. In [2], this molecule showed a z-score of -1.9. The composite Z-score in [11] is 0.56 (inactive).
On to `CN(C)CCCC[C@@H]1NC(=O)[C@@H]2C[C@H](C(=O)NCc3ccc(F)cc3)[C@H](c3ccc(O)cc3)N2C1=O`, for which the composite z-score in assay [1] was 0.16; in assay [3], -0.275; in assay [4], -0.638; in [5] it was 0.235; in assay [6] it was -0.204; in [7], -0.138. Moreover, the composite z-score is -0.0503 in assay [8]; 0.385 in assay [9]; -0.407 in [10]; -0.16 in the assay with Albumin (Bos taurus); 0.0562 in [12]; -0.0974 in [13]. Besides, the composite z-score in [14] turned out to be 0.609; in [15] it was 0.901; in assay [16] it was 0.339; in the assay on Sam68 (KHDRBS1), 0.17; in assay [17], 0.0978; in assay [18], 0.911. The same molecule showed a z-score in assay [2] of -0.0619. Also, the composite Z-score in assay [11] is 0.0275 (inactive).
On to `CCCC[C@@H](O)C1=C(COC)Cn2c(=O)n(-c3ccccc3)c(=O)n2[C@H]1CO`, for which the composite z-score is -0.877 in [1]; -0.1 in assay [3]; -0.97 in assay [4]; -0.694 in assay [5]; -0.172 in assay [6]; -0.2 in [7]. Besides, the composite z-score in assay [8] was 0.474; in assay [9], 0.0334; in assay [10], -0.115; with Albumin (Bos taurus), -0.0338; in assay [12] it was -0.0967; in assay [13], -0.166. The composite z-score in assay [14] is -0.469; in [15] it was -0.162; in assay [16], 0.0924; with Sam68 (KHDRBS1), -0.532; in assay [17], -0.0073; in [18], -0.698. The molecule also showed a z-score in assay [2] of 1.36. Also, the composite Z-score in [11] was 0.0894 (inactive).
Consider `CCCCC(=C=CC[C@@H](O)c1ccc(OCCO)cc1)C[C@@H](O)c1ccccn1`, for which the composite z-score in assay [1] is -0.0715; in assay [3], 0.288; in assay [4], 0.421; in [5], 0.0751; in [6], -0.0685; in assay [7], 0.0611. For the same molecule, the composite z-score in assay [8] was 0.157; in assay [9], 0.642; in assay [10] it was 0.0829; with Albumin (Bos taurus), 0.681; in assay [12], 0.0557; in [13], -0.0785. Moreover, the composite z-score in assay [14] is 0.326; in [15], -0.0207; in [16], 0.209; in the assay on Sam68 (KHDRBS1), 1.15; in assay [17], 0.102; in [18] it was 0.223. Also, the z-score in assay [2] was -1.49. In addition, the composite Z-score in assay [11] is 0.111 (inactive).
